Source: the supplement of paper PMC11732987, “Enantioselective OTUD7B fragment discovery through chemoproteomics screening and high-throughput optimisation” (Communications Chemistry, 2025)

Columns and labels:
Test in all cases: log2 ratio of Biotin-Ahx-Ub-VS probe labelling (fragment/DMSO); higher = less target engagement (more negative = stronger competition), active = hit call of the paper (q ≤ 0.05, log2 ratio ≤ -1)
Conditions in all cases: compound concentration: 200 uM; treatment time: 3 h
USP34 = USP34 (UniProt Q70CQ2)
Procedure, shortened: (§1)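 Triplicate samples of HEK293T lysate, 495 µg each, received fragment at 200 µM or vehicle for 3 h, followed by Biotin-Ahx-Ub-VS (0.5 µM final) for 1 h. After NeutrAvidin enrichment of labelled DUBs and LysC/trypsin digestion, peptides were run by diaPASEF LC-MS/MS. The values are average log2 fragment/vehicle ratios from global-median-normalised Spectronaut label-free quantities, tested by unpaired t-test on proteins having ≥2 unique peptides.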

USP36 = biological target: T1, USP36 (UniProt Q9P275)
T1 sequence (whole entry): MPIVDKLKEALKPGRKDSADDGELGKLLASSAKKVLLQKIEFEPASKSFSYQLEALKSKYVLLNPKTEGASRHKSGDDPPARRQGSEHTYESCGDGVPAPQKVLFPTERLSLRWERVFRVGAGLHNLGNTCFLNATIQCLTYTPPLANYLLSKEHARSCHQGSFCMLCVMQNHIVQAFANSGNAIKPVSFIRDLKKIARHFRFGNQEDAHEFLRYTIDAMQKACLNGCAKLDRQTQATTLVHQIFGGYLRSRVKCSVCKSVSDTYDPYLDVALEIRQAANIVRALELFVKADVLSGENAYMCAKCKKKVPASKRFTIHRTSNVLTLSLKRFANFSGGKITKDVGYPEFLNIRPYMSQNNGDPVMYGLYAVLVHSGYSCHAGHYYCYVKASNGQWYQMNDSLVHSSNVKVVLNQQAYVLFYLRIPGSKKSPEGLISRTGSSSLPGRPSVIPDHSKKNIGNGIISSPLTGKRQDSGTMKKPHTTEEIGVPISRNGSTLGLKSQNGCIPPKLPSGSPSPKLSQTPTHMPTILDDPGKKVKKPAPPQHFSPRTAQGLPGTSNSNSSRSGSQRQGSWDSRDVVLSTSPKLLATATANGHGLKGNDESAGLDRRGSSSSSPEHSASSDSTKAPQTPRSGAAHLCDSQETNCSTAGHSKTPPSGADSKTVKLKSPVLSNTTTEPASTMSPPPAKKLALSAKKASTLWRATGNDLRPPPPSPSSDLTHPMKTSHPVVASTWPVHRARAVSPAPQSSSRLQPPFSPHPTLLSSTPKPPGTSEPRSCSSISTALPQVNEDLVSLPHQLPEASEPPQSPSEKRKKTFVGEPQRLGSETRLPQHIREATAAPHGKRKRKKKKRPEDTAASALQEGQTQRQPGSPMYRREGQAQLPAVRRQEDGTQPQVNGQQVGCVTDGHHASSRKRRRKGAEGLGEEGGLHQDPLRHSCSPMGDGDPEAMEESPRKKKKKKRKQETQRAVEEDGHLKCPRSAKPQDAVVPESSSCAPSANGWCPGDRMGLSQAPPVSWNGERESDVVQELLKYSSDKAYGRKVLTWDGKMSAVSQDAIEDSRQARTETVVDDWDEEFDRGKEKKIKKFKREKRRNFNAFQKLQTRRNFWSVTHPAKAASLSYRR
Procedure, shortened: as §1

USP38 = biological target: T2, USP38 (UniProt Q8NB14)
T2 sequence (whole entry): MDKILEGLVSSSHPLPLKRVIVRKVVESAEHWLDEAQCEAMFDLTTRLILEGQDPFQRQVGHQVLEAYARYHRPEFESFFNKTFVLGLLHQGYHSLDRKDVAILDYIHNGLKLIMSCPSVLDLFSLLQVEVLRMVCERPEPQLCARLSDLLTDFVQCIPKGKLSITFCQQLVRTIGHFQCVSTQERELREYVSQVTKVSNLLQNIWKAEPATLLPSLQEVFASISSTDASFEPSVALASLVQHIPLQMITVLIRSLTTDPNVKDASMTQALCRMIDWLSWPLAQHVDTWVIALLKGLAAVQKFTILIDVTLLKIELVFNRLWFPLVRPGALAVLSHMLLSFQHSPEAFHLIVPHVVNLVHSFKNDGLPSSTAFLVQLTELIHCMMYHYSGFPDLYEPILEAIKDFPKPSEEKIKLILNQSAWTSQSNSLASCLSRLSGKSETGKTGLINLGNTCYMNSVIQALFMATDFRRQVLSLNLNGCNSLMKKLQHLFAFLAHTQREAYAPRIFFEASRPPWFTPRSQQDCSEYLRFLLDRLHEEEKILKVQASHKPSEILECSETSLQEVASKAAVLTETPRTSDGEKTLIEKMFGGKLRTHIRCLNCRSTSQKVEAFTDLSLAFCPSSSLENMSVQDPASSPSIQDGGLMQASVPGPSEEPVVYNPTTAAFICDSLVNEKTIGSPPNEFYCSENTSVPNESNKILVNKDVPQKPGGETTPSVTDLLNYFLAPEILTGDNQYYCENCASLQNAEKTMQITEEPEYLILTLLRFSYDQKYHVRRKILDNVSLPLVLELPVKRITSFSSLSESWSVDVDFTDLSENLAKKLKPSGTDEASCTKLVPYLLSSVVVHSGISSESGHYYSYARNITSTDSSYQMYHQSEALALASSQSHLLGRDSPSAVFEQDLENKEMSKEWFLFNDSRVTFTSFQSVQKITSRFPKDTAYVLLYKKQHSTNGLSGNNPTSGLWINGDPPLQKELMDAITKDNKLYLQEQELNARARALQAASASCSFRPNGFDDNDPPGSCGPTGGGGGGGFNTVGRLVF
Procedure, shortened: as §1

USP39 = biological target: T3, USP39 (UniProt Q53GS9)
T3 sequence (whole entry): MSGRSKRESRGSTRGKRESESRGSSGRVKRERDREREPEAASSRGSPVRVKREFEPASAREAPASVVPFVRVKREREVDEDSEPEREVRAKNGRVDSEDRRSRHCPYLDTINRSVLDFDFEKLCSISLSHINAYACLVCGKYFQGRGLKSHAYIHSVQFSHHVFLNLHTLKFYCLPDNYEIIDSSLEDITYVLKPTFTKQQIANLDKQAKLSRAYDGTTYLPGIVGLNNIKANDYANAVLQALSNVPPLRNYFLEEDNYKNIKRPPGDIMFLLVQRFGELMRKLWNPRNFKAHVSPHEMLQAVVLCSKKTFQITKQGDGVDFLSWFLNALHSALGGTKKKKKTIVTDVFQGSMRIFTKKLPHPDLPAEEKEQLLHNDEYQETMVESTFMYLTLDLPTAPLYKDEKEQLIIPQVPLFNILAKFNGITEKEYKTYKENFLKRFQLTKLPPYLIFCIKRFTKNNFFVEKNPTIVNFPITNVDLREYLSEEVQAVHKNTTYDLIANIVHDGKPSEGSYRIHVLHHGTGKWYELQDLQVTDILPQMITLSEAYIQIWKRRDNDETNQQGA
Procedure, shortened: as §1

USP4 = biological target: T4, USP4 (UniProt Q13107)
T4 sequence (whole entry): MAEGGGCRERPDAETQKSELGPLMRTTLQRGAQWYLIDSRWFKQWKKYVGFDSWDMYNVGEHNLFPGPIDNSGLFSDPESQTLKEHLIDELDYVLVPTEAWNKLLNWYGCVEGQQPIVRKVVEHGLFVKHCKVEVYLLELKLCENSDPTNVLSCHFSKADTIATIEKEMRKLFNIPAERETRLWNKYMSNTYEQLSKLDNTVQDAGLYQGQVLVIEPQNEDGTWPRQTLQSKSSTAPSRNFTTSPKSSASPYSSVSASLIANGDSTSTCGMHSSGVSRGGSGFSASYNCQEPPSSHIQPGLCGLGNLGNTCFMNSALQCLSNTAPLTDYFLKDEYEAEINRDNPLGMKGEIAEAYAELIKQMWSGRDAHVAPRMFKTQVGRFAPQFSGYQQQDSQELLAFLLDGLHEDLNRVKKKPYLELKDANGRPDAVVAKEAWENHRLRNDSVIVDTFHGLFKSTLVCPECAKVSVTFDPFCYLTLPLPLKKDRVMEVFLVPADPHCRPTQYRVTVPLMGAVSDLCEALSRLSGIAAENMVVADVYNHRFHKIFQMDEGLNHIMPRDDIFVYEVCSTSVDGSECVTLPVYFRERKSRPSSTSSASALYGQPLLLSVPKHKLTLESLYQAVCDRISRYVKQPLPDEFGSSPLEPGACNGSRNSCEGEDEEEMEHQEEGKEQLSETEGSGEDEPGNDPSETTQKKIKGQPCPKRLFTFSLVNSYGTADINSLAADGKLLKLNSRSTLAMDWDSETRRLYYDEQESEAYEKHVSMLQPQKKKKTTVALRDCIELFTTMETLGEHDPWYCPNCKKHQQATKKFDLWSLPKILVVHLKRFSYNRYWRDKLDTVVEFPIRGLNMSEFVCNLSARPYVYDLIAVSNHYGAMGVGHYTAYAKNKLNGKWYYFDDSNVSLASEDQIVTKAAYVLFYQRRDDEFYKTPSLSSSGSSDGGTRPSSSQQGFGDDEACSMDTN
Procedure, shortened: as §1

Measured: log2 ratio of Biotin-Ahx-Ub-VS probe labelling

Chain of USP34 (Q70CQ2 whole entry, the tested form may be a part): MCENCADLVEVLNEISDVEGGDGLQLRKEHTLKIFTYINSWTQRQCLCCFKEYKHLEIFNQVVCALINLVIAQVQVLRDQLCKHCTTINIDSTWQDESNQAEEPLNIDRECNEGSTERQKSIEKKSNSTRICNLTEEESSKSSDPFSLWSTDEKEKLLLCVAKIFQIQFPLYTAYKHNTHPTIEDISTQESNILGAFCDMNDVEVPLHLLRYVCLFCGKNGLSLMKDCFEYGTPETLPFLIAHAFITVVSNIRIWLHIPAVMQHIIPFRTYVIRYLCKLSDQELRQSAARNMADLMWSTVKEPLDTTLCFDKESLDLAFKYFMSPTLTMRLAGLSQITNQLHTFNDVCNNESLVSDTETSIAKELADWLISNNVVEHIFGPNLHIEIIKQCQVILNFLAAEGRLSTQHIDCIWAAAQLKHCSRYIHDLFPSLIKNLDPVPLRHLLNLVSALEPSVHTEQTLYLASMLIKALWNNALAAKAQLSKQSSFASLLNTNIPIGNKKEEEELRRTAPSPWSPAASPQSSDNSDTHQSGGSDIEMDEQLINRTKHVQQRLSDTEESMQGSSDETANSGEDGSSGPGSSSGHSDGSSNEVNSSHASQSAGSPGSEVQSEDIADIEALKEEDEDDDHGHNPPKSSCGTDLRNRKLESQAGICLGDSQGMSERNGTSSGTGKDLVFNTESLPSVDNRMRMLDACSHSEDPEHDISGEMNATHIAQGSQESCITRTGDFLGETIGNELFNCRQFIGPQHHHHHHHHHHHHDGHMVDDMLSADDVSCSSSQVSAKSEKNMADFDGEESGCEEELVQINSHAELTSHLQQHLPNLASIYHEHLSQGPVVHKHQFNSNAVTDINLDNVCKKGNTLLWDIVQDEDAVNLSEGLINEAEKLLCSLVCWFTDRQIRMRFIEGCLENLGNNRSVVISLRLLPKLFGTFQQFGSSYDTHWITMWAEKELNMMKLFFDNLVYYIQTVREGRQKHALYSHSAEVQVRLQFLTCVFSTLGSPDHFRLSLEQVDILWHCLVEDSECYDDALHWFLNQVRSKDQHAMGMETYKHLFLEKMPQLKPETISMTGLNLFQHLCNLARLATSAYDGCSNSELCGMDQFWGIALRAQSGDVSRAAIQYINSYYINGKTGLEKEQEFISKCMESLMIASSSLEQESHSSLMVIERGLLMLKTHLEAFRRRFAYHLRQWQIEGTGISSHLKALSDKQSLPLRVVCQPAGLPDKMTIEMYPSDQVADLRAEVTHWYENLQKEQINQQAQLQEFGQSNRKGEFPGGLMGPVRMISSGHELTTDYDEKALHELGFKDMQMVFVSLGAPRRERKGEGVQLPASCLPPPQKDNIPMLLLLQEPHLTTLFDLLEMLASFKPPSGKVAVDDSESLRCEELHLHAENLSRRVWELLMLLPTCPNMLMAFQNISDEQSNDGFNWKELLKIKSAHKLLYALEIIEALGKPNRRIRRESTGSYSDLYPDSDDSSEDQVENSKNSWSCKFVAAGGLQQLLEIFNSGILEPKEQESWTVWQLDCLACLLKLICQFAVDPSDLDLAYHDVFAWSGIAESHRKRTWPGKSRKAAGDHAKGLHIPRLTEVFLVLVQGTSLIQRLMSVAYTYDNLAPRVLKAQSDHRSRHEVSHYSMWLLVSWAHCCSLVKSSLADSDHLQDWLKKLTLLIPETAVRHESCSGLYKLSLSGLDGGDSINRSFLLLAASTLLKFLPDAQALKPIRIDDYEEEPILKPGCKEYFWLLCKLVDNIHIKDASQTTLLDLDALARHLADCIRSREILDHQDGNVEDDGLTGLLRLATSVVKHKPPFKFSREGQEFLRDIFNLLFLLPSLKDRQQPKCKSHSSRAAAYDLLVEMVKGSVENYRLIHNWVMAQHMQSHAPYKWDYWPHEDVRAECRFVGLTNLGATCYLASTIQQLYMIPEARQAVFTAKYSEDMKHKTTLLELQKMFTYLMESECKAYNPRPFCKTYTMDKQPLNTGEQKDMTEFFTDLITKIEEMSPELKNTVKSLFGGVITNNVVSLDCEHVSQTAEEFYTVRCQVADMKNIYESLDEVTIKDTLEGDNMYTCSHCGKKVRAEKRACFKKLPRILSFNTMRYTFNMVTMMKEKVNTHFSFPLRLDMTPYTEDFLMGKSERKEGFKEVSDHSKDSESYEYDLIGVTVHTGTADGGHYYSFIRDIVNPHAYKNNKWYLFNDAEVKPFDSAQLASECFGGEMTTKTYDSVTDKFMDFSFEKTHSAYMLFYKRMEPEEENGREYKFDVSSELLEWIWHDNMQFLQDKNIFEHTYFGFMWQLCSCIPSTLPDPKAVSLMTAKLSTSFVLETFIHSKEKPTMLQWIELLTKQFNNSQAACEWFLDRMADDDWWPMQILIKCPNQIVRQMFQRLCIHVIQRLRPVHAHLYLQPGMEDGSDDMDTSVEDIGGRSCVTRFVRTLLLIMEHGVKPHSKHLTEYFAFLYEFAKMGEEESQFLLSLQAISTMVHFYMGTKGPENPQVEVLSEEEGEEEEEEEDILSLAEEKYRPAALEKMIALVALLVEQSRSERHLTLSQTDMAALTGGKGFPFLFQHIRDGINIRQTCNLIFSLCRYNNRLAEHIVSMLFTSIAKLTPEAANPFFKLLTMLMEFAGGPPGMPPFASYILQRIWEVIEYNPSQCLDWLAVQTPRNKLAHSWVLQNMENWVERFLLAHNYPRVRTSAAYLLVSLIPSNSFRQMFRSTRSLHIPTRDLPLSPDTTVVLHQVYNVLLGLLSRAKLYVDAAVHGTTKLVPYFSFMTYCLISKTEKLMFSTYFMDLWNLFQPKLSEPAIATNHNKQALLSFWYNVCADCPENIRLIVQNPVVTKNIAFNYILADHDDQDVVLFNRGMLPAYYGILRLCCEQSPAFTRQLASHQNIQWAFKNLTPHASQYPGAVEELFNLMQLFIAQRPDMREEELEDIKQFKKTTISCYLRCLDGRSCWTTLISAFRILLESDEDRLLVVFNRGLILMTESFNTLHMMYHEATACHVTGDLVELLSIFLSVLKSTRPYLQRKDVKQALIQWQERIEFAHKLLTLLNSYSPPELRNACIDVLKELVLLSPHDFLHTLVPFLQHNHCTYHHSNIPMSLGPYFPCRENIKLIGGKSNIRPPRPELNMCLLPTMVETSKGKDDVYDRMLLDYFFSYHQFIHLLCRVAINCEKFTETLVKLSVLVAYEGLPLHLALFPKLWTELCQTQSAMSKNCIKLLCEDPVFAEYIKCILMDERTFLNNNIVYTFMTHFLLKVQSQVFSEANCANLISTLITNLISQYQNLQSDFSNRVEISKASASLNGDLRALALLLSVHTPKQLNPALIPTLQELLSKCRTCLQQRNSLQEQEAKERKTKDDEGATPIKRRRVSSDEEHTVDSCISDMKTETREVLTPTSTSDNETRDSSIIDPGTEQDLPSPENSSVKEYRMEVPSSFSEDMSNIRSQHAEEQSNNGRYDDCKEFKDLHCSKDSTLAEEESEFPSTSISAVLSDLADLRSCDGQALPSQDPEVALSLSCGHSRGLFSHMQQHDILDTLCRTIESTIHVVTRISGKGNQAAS

COc1ccc(CN(C)C(=O)CCl)cc1
inactive: USP34 -0.0886 | USP36 0.0384 | USP38 0.0505 | USP39 0.298 | USP4 -0.016
